# Experimental data reported in PubChem BioAssay (NCATS).
# Unmarked numbers belong to inactive results. Records with an inconclusive call do not appear. Where a call stands in place of a potency, no number is given. Active and inactive are the calls of the source. Calls follow the shape of the dose curve; as a rule, active = well fitted curve in the direction sought with a large enough effect; inconclusive = small, poorly fitted or top-dose-only effect, or another doubt; inactive = no such curve, though single readings can be large; an effect the other way counts as inactive or inconclusive.
# How the values were obtained:
# [1] = qHTS for Inhibitors of Plasmodium falciparum (DD2) proliferation (AID 504314); also: potency is read from the fitted curve at half-maximal effect
# Outline: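 SYBR Green DNA-fluorescence growth assay: infected RBCs at 0.3% parasitemia, 2.5% hematocrit, 72 h compound exposure, 37C, 5% CO2; overnight lysis with dye at RT; normalized to 0.29 uM artemisinin and vehicle.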
# [2] = qHTS for Inhibitors of Plasmodium falciparum (GB4) proliferation (AID 504315); also: nearly all actives have a fitted effect of over 50% in size; also: potency is read from the fitted curve at half-maximal effect
# Outline: (§1)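 Parasite growth measured as SYBR Green DNA fluorescence (ex 485, em 535 nm) after overnight lysis following 72 h culture at 37 °C, 0.3% parasitemia, 2.5% hematocrit. Values normalized against DMSO and 0.29 uM artemisinin controls, with plate-stack correction.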
# [3] = qHTS for Inhibitors of Plasmodium falciparum (7G8) proliferation (AID 504316); also: nearly all actives have a fitted effect of over 65% in size; also: potency is read from the fitted curve at half-maximal effect
# Outline: as §1
# [4] = qHTS for Inhibitors of Plasmodium falciparum (HB3) proliferation (AID 504318); also: nearly all actives have a fitted effect of over 60% in size
# Outline: as §1
# [5] = qHTS for Inhibitors of Plasmodium falciparum (CP250) proliferation (AID 504320)
# Outline: as §1
# [6] = biological target: Cytochrome P450 2C9 (Homo sapiens) (UniProt P11712); assay: qHTS Assay for Inhibitors and Substrates of Cytochrome P450 2C9 (AID 883); also: nearly all actives have a fitted effect of over 60% in size
# Outline: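 Inhibition of CYP2C9 is scored as loss of luminescence, with 57uM sulphaphenazole defining 100% inhibition. Substrate Luciferin-H is used at 100uM, equal to its KM; enzyme at 10nM in 25mM KPO4, 60 min at 37C with NADPH regeneration.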
# [7] = biological target: Cytochrome P450 3A4 (Homo sapiens) (UniProt P08684); assay: qHTS Assay for Activators of Cytochrome P450 3A4 (AID 885); also: nearly all actives have a fitted effect of over 65% in size
# Outline: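 Activators are scored by enhanced luminescence from CYP3A4 conversion of luciferin-PPXE (25uM, equal to KM) to luciferin, after 60 min at RT with an NADPH-regenerating system.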
# Sequence of Cytochrome P450 3A4 (Homo sapiens) (P08684 whole entry, looked up): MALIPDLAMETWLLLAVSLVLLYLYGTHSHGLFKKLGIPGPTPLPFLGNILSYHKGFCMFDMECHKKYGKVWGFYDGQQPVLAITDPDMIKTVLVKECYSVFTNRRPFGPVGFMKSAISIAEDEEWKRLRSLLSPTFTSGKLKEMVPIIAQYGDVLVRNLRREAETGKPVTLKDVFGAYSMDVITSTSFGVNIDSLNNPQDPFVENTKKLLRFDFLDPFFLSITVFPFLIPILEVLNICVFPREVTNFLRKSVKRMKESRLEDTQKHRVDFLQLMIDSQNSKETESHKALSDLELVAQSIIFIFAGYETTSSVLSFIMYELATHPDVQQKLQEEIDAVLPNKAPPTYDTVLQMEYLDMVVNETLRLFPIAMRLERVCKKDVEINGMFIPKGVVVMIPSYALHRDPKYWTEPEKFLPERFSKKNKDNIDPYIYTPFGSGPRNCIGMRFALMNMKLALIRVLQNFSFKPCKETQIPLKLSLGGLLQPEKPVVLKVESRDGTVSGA
# Sequence of Cytochrome P450 2C9 (Homo sapiens) (P11712 whole entry, looked up): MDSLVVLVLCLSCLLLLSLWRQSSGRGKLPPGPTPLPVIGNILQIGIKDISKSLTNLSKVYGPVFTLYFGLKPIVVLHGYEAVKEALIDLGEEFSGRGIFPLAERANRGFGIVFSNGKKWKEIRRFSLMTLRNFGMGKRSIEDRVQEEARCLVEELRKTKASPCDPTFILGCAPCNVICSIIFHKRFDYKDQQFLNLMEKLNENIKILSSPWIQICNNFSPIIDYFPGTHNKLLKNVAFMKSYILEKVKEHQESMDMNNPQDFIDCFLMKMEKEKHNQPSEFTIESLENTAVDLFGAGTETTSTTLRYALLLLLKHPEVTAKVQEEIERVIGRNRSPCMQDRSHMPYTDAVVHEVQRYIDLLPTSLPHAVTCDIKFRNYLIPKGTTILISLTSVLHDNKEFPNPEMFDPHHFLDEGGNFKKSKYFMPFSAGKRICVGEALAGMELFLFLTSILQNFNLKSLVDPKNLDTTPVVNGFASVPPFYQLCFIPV
Structure (SMILES),Potency [1],Potency [2],Potency [3],Potency [4],Potency [5],Potency [6],"activity change, positive = activation [7]"
CCOC(=O)[C@@]1([C@@H](NC(=O)OC)c2cccc(F)c2)CCCC1=O,inactive,inactive,inactive,inactive,inactive,,
COCC(=O)N1CCc2nc(COc3ccccc3)c3c(c2C1)CO[C@@H](C)C3,inactive,inactive,inactive,inactive,inactive,,
COC(=O)CCC(=O)OC1(C)C(=O)C=C2C=C(C3CC3)N(C(CO)CO)C=C2C1=O (stereo not drawn),inactive,inactive,inactive,inactive,inactive,,
COc1cccc([C@@H]2Oc3ccc(Br)cc3[C@H](O)[C@@H]2O)c1,inactive,inactive,inactive,inactive,inactive,,
COC(=O)CCCC1=CC2=C(c3ccccc3)C(=O)C(C)(OC(=O)C3CCCC3)C(=O)C2=CN1Cc1ccccc1 (stereo not drawn),inactive,inactive,inactive,inactive,inactive,,
CCCCC1=CC2=CC(=O)C(C)(OC(=O)CC)C(=O)C2=CN1CC(C)C (stereo not drawn),inactive,inactive,inactive,inactive,inactive,,
CC[C@@H](C)CN1C(=O)N[C@@H](c2ccccc2)C(C(C)=O)=C1C,inactive,inactive,inactive,inactive,inactive,,
CCOC(=O)CN1C(=O)N[C@@H](c2cccc(C(F)(F)F)c2)C(C(C)=O)=C1C,inactive,inactive,inactive,inactive,inactive,,
COC(=O)C1=C(C(=O)OC)[C@@H]2N(C)c3ccc(OC)cc3[C@@]23C[C@@H](C(=O)OC)N(S(=O)(=O)c2ccc4c(c2)OCCN4C)C3=N1,inactive,inactive,inactive,,,,
COC(=O)C1=C(C(=O)OC)[C@@H]2N(Cc3ccccc3)c3ccccc3[C@@]23CCC(=O)N(CC2CCCCC2)C3=N1,inactive,inactive,inactive,inactive,inactive,,
CCCCC1=CC2=CC(=O)C(C)(OC(=O)CC)C(=O)C2=CN1CCCN(CC)CC (stereo not drawn),inactive,inactive,inactive,inactive,,,
COC(=O)[C@]1(C)C=C[C@@H](C)[C@H](c2ccccc2Br)N1C(=O)C(F)(F)F,inactive,inactive,inactive,inactive,inactive,,
C=CCOC(=O)C(C(C)=O)[C@@H](NC(=O)OC)c1cccc(C(F)(F)F)c1 (stereo partly drawn),inactive,inactive,inactive,inactive,inactive,,
C=CCOC(=O)N[C@H](C(C(=O)OC)=C(C)NCc1ccccc1)c1ccc(C)cc1,inactive,inactive,inactive,inactive,inactive,,
COC/C=C/C1=CC2=CC(=O)C(C)(OC(=O)c3cnc4ccccc4n3)C(=O)C2=CN1Cc1ccco1 (stereo not drawn),inactive,inactive,inactive,inactive,inactive,,
CCCCC1=CC2=CC(=O)C(C)(OC(=O)CC)C(=O)C2=CN1c1ccc(OC)cc1 (stereo not drawn),inactive,inactive,inactive,inactive,inactive,,
CCCC[C@]12Cc3cc(OC)c(OC)cc3[C@H](O1)C1=C(O2)C(=O)c2ccccc2C1=O,3 µM (active),1.69 µM (active),1.51 µM (active),,inactive,,
COC(=O)CC=C[C@@H](C)[C@H](OC)c1cc(F)ccc1Br,inactive,inactive,inactive,inactive,inactive,,
COC(=O)C1=C(C(=O)OC)[C@@H]2N(C)c3ccc(OC)cc3[C@@]23C[C@@H](C(=O)OC)N(C(C)=O)C3=N1,inactive,inactive,inactive,inactive,inactive,,

Structure (SMILES),Potency [1],Potency [2],Potency [3],Potency [4],Potency [5],Potency [6],"activity change, positive = activation [7]"
COC(=O)[C@H]1[C@H](CCc2ccccc2)NC(=O)N(Cc2ccccc2)[C@@H]1C,inactive,inactive,inactive,inactive,inactive,,
COC(=O)CCC(=O)OC1(C)C(=O)C2=CN(c3ccccc3)C(c3ccc(OC)cc3)=CC2=C(Br)C1=O (stereo not drawn),inactive,inactive,inactive,,inactive,,
COC(=O)CCC(=O)OC1(C)C(=O)C2=CN(Cc3ccc(OC)cc3)C(c3ccc(OC)cc3)=CC2=C(Br)C1=O (stereo not drawn),inactive,inactive,inactive,,inactive,,
C=C(C(C)=O)C(O)c1cccs1 (stereo not drawn),inactive,inactive,inactive,,inactive,,
CCOC(=O)CN1C(=O)N[C@@H](c2cccc(C(F)(F)F)c2)[C@H](C(=O)OC)[C@H]1C,inactive,inactive,inactive,inactive,inactive,,
COCCN1C(=O)N[C@@H](c2cccc(F)c2)C(C(=O)OC)=C1C,inactive,inactive,inactive,inactive,inactive,,
CCCNC(=O)N1C2=NC(C(=O)OC)=C(C(=O)OC)[C@@H]3Nc4ccccc4[C@]23C[C@H]1C(=O)OC,inactive,inactive,inactive,inactive,inactive,,
CC1(C)O[C@@H]2[C@@H](O1)C(c1ccccc1)(c1ccccc1)OP(=O)(O)OC2(c1ccccc1)c1ccccc1,inactive,inactive,inactive,inactive,inactive,,
CCCCC1=CC2=CC(=O)C(C)(OC(=O)CC)C(=O)C2=CN1c1ccccc1 (stereo not drawn),inactive,inactive,inactive,inactive,inactive,,
CCCCc1nc2c(c3c1C[C@H](C)OC3)CN(S(=O)(=O)c1ccc3c(c1)OCCN3C)CC2,inactive,inactive,inactive,,inactive,,
COC(=O)C1=C(C(=O)OC)[C@@H]2N(C)c3ccc(OC)cc3[C@@]23C[C@@H](C(=O)OC)N(S(=O)(=O)c2cccs2)C3=N1,inactive,inactive,inactive,,inactive,,
CCN1C(=O)[C@@H]2[C@H]3[C@H](O)[C@H](O)CC(=NO[C@@H](C)c4cc(-c5c(C)cc(C)cc5C)no4)[C@@H]3CC[C@H]2C1=O,inactive,inactive,inactive,,inactive,,
CC(=O)C1=C(C)N(Cc2ccccc2)C(=O)N[C@H]1c1ccco1,inactive,inactive,inactive,,inactive,,
COC/C=C/C1=CC2=CC(=O)C(C)(OC(=O)c3cnc4ccccc4n3)C(=O)C2=CN1CCCCO (stereo not drawn),inactive,inactive,inactive,,inactive,,
CCN1C(=O)N[C@@H](c2cccs2)C(C(C)=O)=C1C,inactive,inactive,inactive,inactive,inactive,,
COC/C=C/C1=CC2=CC(=O)C(C)(OC(=O)c3cnc4ccccc4n3)C(=O)C2=CN1Cc1ccc2c(c1)OCO2 (stereo not drawn),inactive,inactive,inactive,,inactive,,
CCN1C(=O)N[C@H](c2ccc(Br)cc2)C(C(=O)OC)=C1C,inactive,inactive,inactive,inactive,inactive,,
CCN(CC)CCCN1C=C2C(=O)C(C)(OC(=O)CCC(=O)OC)C(=O)C(Br)=C2C=C1c1ccc(OC)cc1 (stereo not drawn),inactive,inactive,inactive,inactive,inactive,,
COC(=O)N1CCc2cc(OC)c(OC)cc2C1Cc1ccc(OC)cc1 (stereo not drawn),inactive,inactive,inactive,inactive,inactive,inactive,-32.2% [at 11.4 µM]

Structure (SMILES),Potency [1],Potency [2],Potency [3],Potency [4],Potency [5],Potency [6],"activity change, positive = activation [7]"
COC(=O)C1=C(C(=O)OC)[C@@H]2Nc3ccccc3[C@@]23C[C@@H](C(=O)OC)N(S(=O)(=O)c2cccs2)C3=N1,inactive,inactive,inactive,inactive,inactive,,
COC(=O)CCCC1=CC2=CC(=O)C(C)(OC(=O)c3cccs3)C(=O)C2=CN1CC1CC1 (stereo not drawn),inactive,inactive,inactive,inactive,inactive,,
CC#CCN1c2ccccc2[C@]23C[C@@H](C(=O)OC)N(C(C)=O)C2=NC(C(=O)OC)=C(C(=O)OC)[C@H]13,inactive,inactive,inactive,,inactive,,
COC(=O)C[C@H]1c2ccccc2[C@H]2C(=C[C@@H](C)[C@H]3C(=O)N(O)C(=O)[C@H]32)N1C(=O)OC,inactive,inactive,inactive,inactive,inactive,,
C=CCN1C=C2C(=O)C(C)(OC(=O)CCC(=O)OC)C(=O)C(Br)=C2C=C1c1ccc(OC)cc1 (stereo not drawn),inactive,inactive,inactive,inactive,inactive,,
C=C[C@@]1(C)CC[C@H](O)[C@H]2C(=O)CCC[C@H]21,inactive,inactive,inactive,,inactive,,
C=C(C)C(=O)c1ccc2c(c1)OCO2,inactive,inactive,inactive,,inactive,,
COC(=O)CCC(=O)OC1(C)C(=O)C2=CN(C(CO)CO)C(c3ccc(OC)cc3)=CC2=C(Br)C1=O (stereo not drawn),inactive,inactive,inactive,inactive,inactive,,
C[C@@H](c1ccccc1)N1C(=O)[C@@H]2[C@H]3[C@H](O)[C@H](O)CC(=NNC(=O)OCc4ccccc4)[C@@H]3CC[C@H]2C1=O,inactive,inactive,inactive,,inactive,,
CCCCc1nc2c(c3c1C[C@H](C)OC3)CN(S(=O)(=O)c1ccc(Cl)c3nonc13)CC2,inactive,inactive,inactive,,inactive,,
CCOC(=O)CN1C(=O)N[C@@H](CCc2ccccc2)[C@@H](C(=O)OC)[C@H]1C,inactive,inactive,inactive,inactive,inactive,,
COC(=O)[C@@]1(C=C2c3ccc(F)cc3[C@@H](OC)[C@@H]2C)[C@@H]2CC=C[C@@H]21,inactive,inactive,inactive,,inactive,,
CCCCC1=CC2=CC(=O)C(C)(OC(=O)CC)C(=O)C2=CN1CCc1ccc(Br)cc1 (stereo not drawn),inactive,inactive,inactive,,inactive,,
COC(=O)C1=C(C(=O)OC)[C@@H]2N(C)c3ccccc3[C@@]23C[C@@H](CO)N(C(=O)c2cc(C)oc2C)C3=N1,inactive,inactive,inactive,inactive,inactive,,
CCN(CC)CCCN1C=C2C(=O)C(C)(OC(=O)CCc3ccccc3)C(=O)C=C2C=C1c1ccc(C#N)cc1 (stereo not drawn),inactive,inactive,inactive,inactive,inactive,,
COC(=O)C1=C(C)N(Cc2ccco2)C(=O)N[C@@H]1c1ccc(Br)cc1,inactive,,inactive,inactive,inactive,,
CCOC(=O)OC[C@H]1O[C@H](c2ccccc2)C=C[C@H]1OC(=O)OCC,inactive,,inactive,inactive,inactive,,
COC(=O)[C@@H]1[C@@H](C)N(Cc2ccccc2)C(=O)N[C@H]1c1cccc(C(F)(F)F)c1,inactive,,inactive,inactive,,,
